PubChem BioAssay (NCATS)
Inconclusive results are not listed. Values without a mark were called inactive. Calls follow the shape of the dose curve; as a rule, active = well fitted cell-killing curve with a large enough effect; inconclusive = small, poorly fitted or top-dose-only effect, or effect the other way; inactive = flat fitted curve, though single readings scatter.

test system: CASKI; test: Primary qHTS to identify gynecologic anti-cancer compounds using libraries of approved drugs and bioactive compounds (AID 1345084); conditions: Gynecologic cancer cell panel viability, ATPlite luminescence, 48 h; series mostly up to 57.5 µM; activity change, negative = cytotoxicity: at the top concentration; also: nearly all actives have a fitted effect of over 55% in size
Method in brief: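 Cells, 1,000 per well, were allowed to settle for 16 h at 37 C before compound addition. Five concentrations were tested for 48 h, and viability was read by ATPlite luminescence after 15 min at room temperature.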
% is scaled to controls: 0 for no effect and ±100 for the full control effect.

Compared with `CNC12CC3C[C@@](C)(C1)C[C@](C)(C3)C2`, `C=C(C(=O)O)C1CCC2(C)CCC(O)C(C)(O)C2C1` (configuration not stated) is higher in “activity change, negative = cytotoxicity” value: -17.7% for the first, -0.166% for the second.

Compared with `Cc1ccc(NC(=O)C(=O)NC2CC(C)(C)NC(C)(C)C2)cc1`, `C=C(CO)C12OC1C1(C)C(=CC2=O)C(O)C(O)CC1C` (configuration not stated) is higher in “activity change, negative = cytotoxicity” value: -3.36% for the first, 24.9% for the second.

First: O=S(=O)(NC1CCC(c2cc(F)ccc2F)(S(=O)(=O)c2ccc(Cl)cc2)CC1)C(F)(F)F (configuration not stated)
Second: O=C(CCc1ccccc1)N1CCC(O)(Cn2cnc3cc(Cl)ccc3c2=O)CC1
The “activity change, negative = cytotoxicity” value of the first is higher: 0.588% for the first, -5.46% for the second.

First: O=C(Nc1ccccc1-c1cn2c(CN3CCNCC3)csc2n1)c1ccc2ccccc2n1
Second: O=C(Nc1ccc(S(=O)(=O)Nc2nccs2)cc1)C(c1ccccc1)c1ccccc1
The “activity change, negative = cytotoxicity” value of the first is lower: -0.97% for the first, 17.5% for the second.

First: CC(C)C(N)C(=O)OCCOCn1cnc2c(=O)[nH]c(N)nc21 (configuration not stated)
Second: CCOCCn1nc(CC)c2nc(N3CCC(C(=O)O)CC3)nc(Nc3cc(C)ccn3)c21
The “activity change, negative = cytotoxicity” value of the first is higher: 8.18% for the first, -1.42% for the second.

`O=c1[nH]ccc2cc(OC3CCNCC3)ccc12` was tested, and the “activity change, negative = cytotoxicity” value was 5.1%.

Compared with `COc1cccc2cc3c(c(O[C@@H]4O[C@H](CO[C@@H]5O[C@H](CO)[C@@H](O)[C@H](O)[C@H]5O)[C@@H](O)[C@H](O)[C@H]4O)c12)C(C)OC3=O` (some centres not stated), `CC1=CC(=O)C2(OC3OC(C)C(O)C(OC(=O)/C=C/c4ccccc4)C3O)C=COC(OC3OC(CO)C(O)C(O)C3O)C12` (configuration not stated) is lower in “activity change, negative = cytotoxicity” value: 8.97% [at 25.3 µM] for the first, 4.96% [at 25.3 µM] for the second.

Compared with `C/C(=C\CC[C@@H](C)[C@H]1CC(O)[C@@]2(C)C3CC[C@H]4C(C)(C)[C@@H](OC5OCC(O)C(O)C5OC5OC(CO)C(O)C(O)C5O)CC[C@@]45C[C@@]35CC(O)[C@]12C)C(=O)O` (some centres not stated), `CC(=O)OC1CC2(C)C3=CCC4(C)C5C(O)C(O)C(C(C)C)C5(C)CCC4(C)C3CCC2C(C)(C)C1OC1OC(CO)C(O)C(O)C1O` (configuration not stated) is higher in “activity change, negative = cytotoxicity” value: -1.91% [at 25.3 µM] for the first, 13.1% [at 25.3 µM] for the second.

Going from `C=CC(C)(C)C12C=C(OC)C(=O)N3C(C(C)C)C(=O)NC31N(OC)c1ccccc12` (configuration not stated) to `COc1c2c(c(CO)c3c1C(=O)OC3)OC1(C)CCC3(O)C(C)(C)OC(=O)CCC3(C)C1C2` (configuration not stated), the “activity change, negative = cytotoxicity” value rises from -3.57% [at 25.3 µM] to -1.63% [at 25.3 µM].

First: C=C1[C@H](OC(C)=O)[C@H]2[C@@H](OC(C)=O)[C@](C)(OC(C)=O)C[C@]2(OC(C)=O)C(=O)[C@H](C)/C=C/C(C)(C)C(=O)[C@H](OC(=O)C(C)CC)[C@H]1OC(C)=O (some centres not stated)
Second: C=C(C)C1CCC2(C(=O)O)CCC3(C(=O)O)C(CCC4C5(C)CCC(O)C(C)(C(=O)O)C5CCC43C)C12 (configuration not stated)
The “activity change, negative = cytotoxicity” value of the first is higher: 9.53% [at 25.3 µM] for the first, -0.687% [at 25.3 µM] for the second.

In the case of `C[C@@H]1O[C@@H](OC[C@H]2O[C@@H](OC(CCCCc3ccc(O)cc3)CCc3ccc(O)cc3)[C@H](O)[C@@H](O)[C@@H]2O)[C@H](O)[C@H](O)[C@H]1O` (some centres not stated), the “activity change, negative = cytotoxicity” value is reported as 1.73% [at 25.3 µM].

Compared with `CC(C)=CCC[C@](C)(O[C@@H]1O[C@H](CO)[C@@H](O)[C@H](O)[C@H]1O)[C@H]1CC[C@]2(C)[C@@H]1[C@H](O)CC1[C@@]3(C)CC[C@H](O)C(C)(C)C3[C@@H](O[C@@H]3O[C@H](CO)[C@@H](O)[C@H](O)[C@H]3O[C@@H]3OC[C@@H](O)[C@H](O)[C@H]3O)C[C@]12C` (some centres not stated), `CN=C(N)NCCCCC/C=C(/C)CC(C)C1OC(=O)C(C)C(O)/C=C/C(C)C(O)CC(O)C(C)C(O)CCC(C)C(O)CC2(O)OC(CC(OC(=O)CC(=O)O)CC(O)CC(O)C(C)C(O)/C(C)=C/CCC1C)CC(O)C2O` (configuration not stated) is higher in activity change, negative = cytotoxicity: -3.01% [at 11.6 µM] for the first, 9.88% [at 11.6 µM] for the second.

Going from `CC1(C)CCCC2(C)C1CC(=O)C13CC(CCC12)C(O)(CO)C3` (configuration not stated) to `C=CC(C)(O)CC[C@H]1C(=C)CCC2[C@](C)(C(=O)O)CCC[C@@]21C` (some centres not stated), the “activity change, negative = cytotoxicity” value rises from -4.93% [at 38.5 µM] to 9.16% [at 38.5 µM].

First: COC(=O)c1ccc(OC(CO)C(O)c2ccc(O)c(OC)c2)c(OC)c1 (configuration not stated)
Second: C/C1=C\C[C@]2(C)C(=O)C(O)=C([C@H](C)CO)[C@H]2C/C=C(\C)[C@@H](O)CC/C(C)=C/CC1
The “activity change, negative = cytotoxicity” value of the first is lower: -5.65% [at 38.5 µM] for the first, -0.928% [at 38.5 µM] for the second.

Compound `CC1OC(OC2C(CO)OC(OCC3OC(OC(=O)C45CCC(C)(C)CC4C4=CCC6C7(C)CCC(OC8OC(CO)C(O)C(OC9OC(CO)C(O)C(O)C9O)C8O)C(C)(C)C7CCC6(C)C4(C)CC5)C(O)C(O)C3O)C(O)C2O)C(O)C(O)C1OC1OC(CO)C(O)C(O)C1O` (configuration not stated) has an activity change, negative = cytotoxicity of 8.74% [at 6.55 µM].
